Many of the other results were omitted from the sample, so hits are more common in it than they were.
NS1 function inh = blocks influenza NS1 protein function; Potency, µM (top dose mostly 46.1 µM), inactives show at the top dose activity, positive = more growth; actives 0.4% (n = 270,000); calls by dose curve; also: potency is read from the fitted curve at half-maximal effect; actives are rising curves; nearly all actives have a fitted effect of over 50% in size
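A cell-based growth assay was used: compounds that relieve NS1-induced slow growth of budding yeast raise OD600. Assay medium was yeast nitrogen base with ammonium sulphate and -URA supplement, pH 6.0, with 2% galactose.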
Shiga inhibitor = inhibitors of Shiga toxin in Vero cells; Vero cells, Shiga toxin protein synthesis inhibition reporter; inhibition, % at 38.7 µM; actives 9.2% (n = 290,000); AID 2315; in the data active = inhibition mostly above about 28%, no sharp cut-off; inactive = mostly below about 43%; also: 0% is about no effect
TbPYK inhibitor = inhibitors of Trypanosoma brucei pyruvate kinase. Q57TT1. TbPYK enzyme, Kinase-Glo Plus ATP luminescence, 45 min. Potency, µM (doses to about 76.8 µM), for the others: at the highest dose activity, negative = inhibition, usual class: inhibitors. actives 0.12% (n = 410,000). AID 624173; also: potency is read from the fitted curve at half-maximal effect; % is scaled to controls: 0 for no effect and ±100 for the full control effect; nearly all actives have a fitted effect of over 50% in size
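Activity of T. brucei pyruvate kinase was followed by Kinase-Glo Plus luminescence after the enzyme reacted 45 min at room temperature with 130 uM ADP (final) and substrate. Test compounds were added before ADP at multiple concentrations.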
LmPK inhibitor = inhibitors of Leishmania mexicana pyruvate kinase | Q27686 | purified LmPK, Kinase-Glo ATP luminescence, 1 h | Potency, µM (doses to about 57.5 µM), inactives show top-dose activity change, negative = inhibition, hits mostly inhibitors | actives 0.37% (n = 290,000) | AID 1721; also: potency is read from the fitted curve at half-maximal effect; % is scaled to controls: 0 for no effect and ±100 for the full control effect
Target sequence (Q27686 whole entry, looked up): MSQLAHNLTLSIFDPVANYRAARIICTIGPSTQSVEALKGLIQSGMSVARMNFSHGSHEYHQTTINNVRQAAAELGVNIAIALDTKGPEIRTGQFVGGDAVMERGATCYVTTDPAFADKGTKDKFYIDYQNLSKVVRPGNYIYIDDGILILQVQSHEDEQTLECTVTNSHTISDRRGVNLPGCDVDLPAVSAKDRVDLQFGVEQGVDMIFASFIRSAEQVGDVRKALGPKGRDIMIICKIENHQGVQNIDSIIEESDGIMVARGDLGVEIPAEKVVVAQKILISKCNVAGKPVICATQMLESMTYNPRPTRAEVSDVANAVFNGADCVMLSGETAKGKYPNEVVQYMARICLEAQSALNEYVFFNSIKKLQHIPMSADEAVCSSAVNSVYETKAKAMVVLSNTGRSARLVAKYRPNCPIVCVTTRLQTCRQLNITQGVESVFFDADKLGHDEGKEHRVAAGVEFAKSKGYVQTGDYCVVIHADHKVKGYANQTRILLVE
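Pyruvate kinase activity monitored as ATP production (luciferase luminescence). Conditions: 0.1 nM enzyme, 0.5 mM PEP, 0.1 mM ADP, 1 h, RT; normalized against uninhibited and no-enzyme wells.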
SARS PLP yeast = blocks SARS-CoV papain-like protease in a yeast assay; S. cerevisiae expressing SARS-CoV PLpro, growth rescue; Potency, µM (top dose mostly 32.9 µM), without a hit: at the highest dose activity, positive = growth rescue, usual class: activators; actives 0.19% (n = 330,000); AID 485353; calls by dose curve; also: potency is read from the fitted curve at half-maximal effect; 0% is about no effect; nearly all actives have a fitted effect of over 55% in size
CHX counter = counter-screen hit for Shiga toxin inhibitors, cycloheximide; cell reporter, cycloheximide protein synthesis inhibition counterscreen; max response, %; actives 12% (n = 300,000); AID 2314; in the data active = max response mostly above about 13%, no sharp cut-off; inactive = mostly below about 14%; also: read at 38.3 µM for the half of the compounds with a filed dose; 0% is about no effect
* marks the source's active call; other numbers are inactive results; [ ] = another dose, or the depositor's remark. Unless noted, calls follow the shape of the dose curve; as a rule, active = well fitted curve in the direction sought with a large enough effect; inconclusive = small, poorly fitted or top-dose-only effect, or another doubt; inactive = no such curve, though single readings can be large; an effect the other way counts as inactive or inconclusive.

Results for CCOc1cc(/C=N/O)ccc1OCc1ccc(F)cc1 ?
NS1 function inh: -3%; Shiga inhibitor: 65*; TbPYK inhibitor: -24%; LmPK inhibitor: 2%; SARS PLP yeast: -13%; CHX counter: 10

Results for Cc1cc(-c2ccc(C)c(S(=O)(=O)N(Cc3cccs3)C(C)C)c2)on1 ?
TbPYK inhibitor: -1%

How did Nc1c(-c2ccc(Cl)cc2)cnc2c(-c3ccccc3)cnn12 do in these assays?
NS1 function inh: -2%; Shiga inhibitor: 89*; TbPYK inhibitor: 2%; LmPK inhibitor: -1%; SARS PLP yeast: -3%; CHX counter: 36*

How did CC(OC(=O)Cn1[nH]c(=O)c2ccccc2c1=O)C(=O)NC1(C#N)CCCCC1 (centres undefined) do in these assays?
TbPYK inhibitor: 0%; SARS PLP yeast: 4%

How did COc1ccc([C@]23Cc4cc(OC)c(OC)cc4C(O2)c2c(c4ccccc4oc2=O)O3)cc1 do in these assays?
NS1 function inh: 9%; Shiga inhibitor: inactive; LmPK inhibitor: 15%[11.5 µM]; SARS PLP yeast: -9%[6.58 µM]; CHX counter: -3

What do the screens show for `O=C(OCc1nnc(-c2ccccc2)o1)c1ccc2ccccc2n1`?
NS1 function inh: -31%; Shiga inhibitor: 26*; TbPYK inhibitor: -10%; LmPK inhibitor: -4%; SARS PLP yeast: -11%; CHX counter: 12*

What do the screens show for `CC(=O)Nc1ccc(N/C=C(\C=O)c2nc3ccccc3o2)cc1`?
NS1 function inh: -2%; Shiga inhibitor: -11; TbPYK inhibitor: -1%; LmPK inhibitor: 7%; SARS PLP yeast: 0%; CHX counter: 14

How did COc1cc(C(=O)C(=O)c2ccc(O)c(OC)c2)ccc1O do in these assays?
NS1 function inh: -5%; Shiga inhibitor: 51*; TbPYK inhibitor: -3%; LmPK inhibitor: 0%; SARS PLP yeast: -1%; CHX counter: active

How did Nc1ncc(S(=O)(=O)N2CCN(c3ccccc3)CC2)cn1 do in these assays?
TbPYK inhibitor: 2%

How did CCOc1ccc(NC(=O)CSc2nccn2C)cc1 do in these assays?
NS1 function inh: 4%; Shiga inhibitor: 48*; TbPYK inhibitor: -3%; LmPK inhibitor: -3%; SARS PLP yeast: 12%; CHX counter: 42*

How did Cc1n[nH]c(=S)n1-c1ccccc1 do in these assays?
NS1 function inh: 4%; Shiga inhibitor: 2; TbPYK inhibitor: inconclusive; LmPK inhibitor: 3%; SARS PLP yeast: 1%; CHX counter: 5

What do the screens show for `CCN(CC(=O)NCc1ccc(F)cc1)C(=O)c1ccc(COc2ccccc2)cc1`?
NS1 function inh: 13%; Shiga inhibitor: 99*; TbPYK inhibitor: -2%; LmPK inhibitor: 0%; SARS PLP yeast: -3%; CHX counter: 52*

What do the screens show for `O=C(CN1C(=O)NC2(CCCCCC2)C1=O)NCCc1ccccc1`?
TbPYK inhibitor: 2%; SARS PLP yeast: -6%

How did O=C(NCCc1ccccc1)Nc1ccc2c(c1)OCO2 do in these assays?
NS1 function inh: -4%; Shiga inhibitor: 156*; TbPYK inhibitor: -1%; LmPK inhibitor: -10%; SARS PLP yeast: -1%; CHX counter: 61*

Results for O=C(NC1CCCCCCC1)c1cc(F)c(F)cc1Cl ?
NS1 function inh: 4%; Shiga inhibitor: 83*; TbPYK inhibitor: 4%; LmPK inhibitor: -3%; SARS PLP yeast: 0%; CHX counter: 26*

Results for Cc1nc(Nc2ccc(C(=O)O)cc2)sc1-c1ccccc1 ?
NS1 function inh: inconclusive; Shiga inhibitor: 84*; TbPYK inhibitor: -4%; LmPK inhibitor: 2%; SARS PLP yeast: 1%; CHX counter: 53*

What do the screens show for `COc1ccc(OCC(=O)Nc2ccc3oc(-c4ccncc4)nc3c2)cc1`?
NS1 function inh: 5%; Shiga inhibitor: -12; TbPYK inhibitor: 0%; LmPK inhibitor: 11%; SARS PLP yeast: -1%; CHX counter: 1

Results for O=C(O)c1ccc(N=Nc2c(O)ccc3ncccc23)cc1 ?
NS1 function inh: -46%; Shiga inhibitor: 65; TbPYK inhibitor: -10%; LmPK inhibitor: -9%; SARS PLP yeast: -4%; CHX counter: 22*

How did Cc1ccc2nc(N3CCN(c4ccccc4)CC3)c3nnnn3c2c1 do in these assays?
TbPYK inhibitor: -7%

Results for CC(=O)N1CCN(c2ccc(NC(=O)c3ccccc3)cc2)CC1 ?
NS1 function inh: -8%; Shiga inhibitor: 39*; TbPYK inhibitor: 1%; LmPK inhibitor: -8%; SARS PLP yeast: -14%; CHX counter: 23*

Results for COc1ccc2c(CNCc3cccs3)c(C(=O)O)n(Cc3ccccc3F)c2c1 ?
TbPYK inhibitor: -1%

How did O=C(CSc1nnc(NC(=O)c2cccc(F)c2)s1)NC1CC1 do in these assays?
NS1 function inh: 10%; Shiga inhibitor: -7; TbPYK inhibitor: 3%; LmPK inhibitor: -6%; SARS PLP yeast: 2%; CHX counter: -5

What do the screens show for `S=C(Nc1ccccc1)Nc1nccs1`?
NS1 function inh: -33%; Shiga inhibitor: 99*; TbPYK inhibitor: -2%; LmPK inhibitor: -4%; SARS PLP yeast: -2%; CHX counter: 29*

Results for CC(C)(C)c1ccc(C(=O)N2CCC2(C)C(=O)NCCC#N)cc1 (centres undefined) ?
TbPYK inhibitor: -9%

What do the screens show for `CCOC(=O)CC(NS(=O)(=O)c1ccc2[nH]c3c(c2c1)CCCC3)c1ccccc1Cl` (centres undefined)?
Shiga inhibitor: -3; TbPYK inhibitor: 6%; CHX counter: -4

Results for CCN(CC)S(=O)(=O)c1ccc(C(=O)Nc2ccc(C(F)(F)F)n(C)c2=O)cc1 ?
NS1 function inh: -1%; Shiga inhibitor: 51; TbPYK inhibitor: 0%; LmPK inhibitor: -3%; SARS PLP yeast: 4%; CHX counter: -6

What do the screens show for `COc1ccc(OC)c(Nc2nc(N)nc(CCl)n2)c1`?
NS1 function inh: 5%; Shiga inhibitor: 20; TbPYK inhibitor: -4%; LmPK inhibitor: -4%; SARS PLP yeast: -5%; CHX counter: -1

What do the screens show for `COc1ccc(NC(=S)N/N=C/c2cccn2Cc2ccc(F)cc2)cc1`?
Shiga inhibitor: 46*; TbPYK inhibitor: 4%; LmPK inhibitor: 1%; SARS PLP yeast: 2%; CHX counter: 11

Results for COc1cc(C(=O)N/N=C/c2sccc2C)cc(OC)c1OC ?
Shiga inhibitor: 26; TbPYK inhibitor: 0%; LmPK inhibitor: -1%; SARS PLP yeast: -1%; CHX counter: -2
